PubChem BioAssay (Tox21)
Where “and” joins values, the source holds several entries; their conditions need not be identical. Equal entries are not always repeated. Results filed as inconclusive are left out. Calls of active or inactive are those of the source. Unless noted, the call rests on the fitted dose curve; in most records, active means well fitted curve in the direction sought with a large enough effect in the repeat runs; inconclusive means weak or mixed curves; inactive means no such curve, though single readings can be large; an effect the other way counts as inactive or inconclusive.

Assays:
[1] = qHTS assay to identify small molecule antagonists of the vitamin D receptor (VDR) signaling pathway - cell viability counter screen (AID 743225); further: nearly all actives have a fitted effect of over 50% in size; further: potency means the concentration at half of the fitted maximal effect
Outline: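 Same-well multiplex: following 16 h treatment of HEK 293T cells carrying a UAS-driven beta-lactamase reporter with compound and agonist (3 nM final), and a 2 h FRET substrate step, CellTiter-Glo was added and luminescence read after 30 min.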

[2] = qHTS assay to identify small molecule agonists of the endoplasmic reticulum stress response signaling pathway (AID 1159516; active means well fitted activation curve with a large enough effect in the signal ratio in the repeat runs, not every such curve was filed as active; the % refers to the signal ratio)
Outline: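 Beta-lactamase expression from the ER stress response element in HeLa reporter cells is quantified with the LiveBLAzer B/G FRET substrate, read at 405 nm excitation after 2 hr at room temperature, following 5 hr compound treatment at 37 C.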

[3] = qHTS assay to identify small molecule agonists of the endoplasmic reticulum stress response signaling pathway - cell viability counter screen (AID 1159517; calls by dose curve; further: nearly all actives have a fitted effect of over 50% in size; further: potency means the concentration at half of the fitted maximal effect)
Outline: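 Cytotoxicity of test compounds toward ESRE-bla HeLa cells was assessed after 5 hr exposure. The luminescent CellTiter-Glo signal was measured 30 min after reagent addition.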

[4] = qHTS assay to identify small molecule antagonists of the retinoid-related orphan receptor gamma (ROR-gamma) signaling pathway - cell viability counter screen (AID 1159520); further: nearly all actives have a fitted effect of over 50% in size; further: potency means the concentration at half of the fitted maximal effect
Outline: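 Tet-on ROR gamma CHO cells (1,000/well) were plated 4 hr, given compounds in DMSO for 2 hr at 37 C, then induced with 1 uM final doxycycline for 16 hr. Viability was read as ATP by CellTiter-Glo luminescence after 30 min.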

[5] = target: Nuclear receptor ROR-gamma (Homo sapiens) (UniProt P51449); assay: qHTS assay to identify small molecule antagonists of the retinoid-related orphan receptor gamma (ROR-gamma) signaling pathway (AID 1159521; further: nearly all actives have a fitted effect of over 50% in size; further: potency means the concentration at half of the fitted maximal effect)
Outline: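 Inducible-expression reporter assay: doxycycline (1 uM final) switched on RORγ in CHO cells bearing a ROR response element-luciferase construct, with test compounds present from 2 h beforehand. Decreased luminescence after 16 h defined antagonist activity.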

[6] = qHTS assay to identify small molecule agonists of the AP-1 signaling pathway - cell viability counter screen (AID 1159525; calls by dose curve; further: nearly all actives have a fitted effect of over 55% in size; further: potency means the concentration at half of the fitted maximal effect)
Outline: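 Each titration point was normalised to DMSO and tetra n-octyl ammonium bromide controls. The read was Cell Titer Glo luminescence after 30 min at RT, following 5 h compound exposure of ME-180 AP-1-bla cells at 37 °C.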

[7] = qHTS assay to identify small molecule agonists of the RXR signaling pathway - cell viability counter screen (AID 1159529); further: nearly all actives have a fitted effect of over 50% in size; further: potency means the concentration at half of the fitted maximal effect
Outline: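 Counter screen: CellTiter-Glo luminescence. Cells: RXR-alpha-UAS-bla HEK 293T. Medium: 2% charcoal-stripped FBS. Treatment: 16 h, 37 C. Reagent incubation: 30 min, RT.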

[8] = qHTS assay to identify small molecule agonists of the AP-1 signaling pathway (AID 1159526; calls by dose curve)
[9] = target: Retinoic acid receptor RXR-alpha (Homo sapiens) (UniProt P19793); assay: qHTS assay to identify small molecule agonists of the RXR signaling pathway (AID 1159527; calls by dose curve; further: nearly all actives have a fitted effect of over 35% in size)
Retinoic acid receptor RXR-alpha (Homo sapiens), sequence (P19793 whole entry, looked up): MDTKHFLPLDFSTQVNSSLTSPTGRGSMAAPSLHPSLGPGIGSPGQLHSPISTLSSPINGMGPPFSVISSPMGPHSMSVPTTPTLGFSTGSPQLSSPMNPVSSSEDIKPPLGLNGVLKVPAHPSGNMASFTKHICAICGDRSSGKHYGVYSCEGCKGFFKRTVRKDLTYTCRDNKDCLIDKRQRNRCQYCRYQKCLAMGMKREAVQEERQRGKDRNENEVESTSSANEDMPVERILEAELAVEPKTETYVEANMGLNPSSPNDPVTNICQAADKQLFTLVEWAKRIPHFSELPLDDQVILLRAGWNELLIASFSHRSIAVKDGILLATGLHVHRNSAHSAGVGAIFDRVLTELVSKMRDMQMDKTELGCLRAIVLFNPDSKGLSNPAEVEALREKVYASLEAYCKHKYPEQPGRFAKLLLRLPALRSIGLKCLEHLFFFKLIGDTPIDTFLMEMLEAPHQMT
Outline: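 Compounds in DMSO were added to RXR-alpha-UAS-bla HEK 293T cells kept in 2% charcoal-stripped serum, and incubated 16 hr at 37 C with 5% CO2. Reporter signal came from a 2 hr B/G FRET substrate step.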

[10] = qHTS assay to identify small molecule agonists of the NFkB signaling pathway - cell viability counter screen (AID 1159515; calls by dose curve; further: nearly all actives have a fitted effect of over 55% in size; further: potency means the concentration at half of the fitted maximal effect)
Outline: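 Plate 2,000 NFkB-bla ME-180 cells/well; incubate overnight. Add compounds, 5 hr at 37 C. Add FRET substrate, 1.5 hr RT. Add CellTiter-Glo, 30 min RT; read luminescence.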

Measured: Potency

O=c1[nH]c2ccccc2n1C1CCN(CCCC(c2ccc(F)cc2)c2ccc(F)cc2)CC1
inactive: [2]
active: [1] 24.5 µM | [3] 49 µM and 23.9 µM | [4] 24.3 µM and 29.8 µM | [5] 19.3 µM and 23.7 µM | [6] 19.5 µM | [7] 21.9 µM and 23.9 µM

CC(C)(C)OO
not listed: [10]
inactive: all other assays above

N#CNC#N
not listed: [1] | [10]
inactive: all other assays above

c1ccc(OCC2CO2)cc1 (configuration not stated)
not listed: [9] | [10]
inactive: all other assays above

CCOP(=S)(OCC)OC(Cl)C(Cl)(Cl)Cl (configuration not stated)
inactive: [1] | [10] | [5] | [6] | [9] | [7]

Cc1cc(C)cc(OP(=O)(Oc2cc(C)cc(C)c2)Oc2cc(C)cc(C)c2)c1
not listed: [9] | [10]
inactive: all other assays above

CC(C)CC(C)(c1ccc(O)cc1)c1ccc(O)cc1
active: [10] 49.1 µM | [5] 43.4 µM and 48.6 µM | [6] 43.8 µM | [7] 55.1 µM and 49 µM

O=C(O)COc1nc(Cl)c(Cl)cc1Cl
inactive: [2] | [3] | [4] | [6] | [8]

FC(F)(F)c1cccc(C2=CCN(CCc3ccc4ccccc4c3)CC2)c1
not listed: [7] | [8] | [10]
inactive: all other assays above

COc1ccc(/C(=C/C(=O)N2CCOCC2)c2ccc(Cl)cc2)cc1OC
not listed: [7] | [9] | [10]
inactive: all other assays above

CCC(C)(C)C(=O)OC1=C(c2ccc(Cl)cc2Cl)C(=O)OC12CCCCC2
inactive: [1] | [10] | [5] | [6] | [9] | [7]

ClC(Cl)=C(Cl)Cl
not listed: [10]
inactive: all other assays above

Clc1ccc(CCC(Cn2ccnc2)Sc2c(Cl)cccc2Cl)cc1 (configuration not stated)
active: [10] 23.9 µM | [6] 26.8 µM | [7] 23.9 µM

BrCBr
not listed: [5] | [10]
inactive: all other assays above

CCCN(CC)CC1COC2(CCC(C(C)(C)C)CC2)O1 (configuration not stated)
not listed: [10]
inactive: all other assays above

C=CC(=O)OCCCCOC(=O)C=C
active: [4] 19.3 µM
inactive: [1] | [10] | [7]

CC(C)CCCCCOC(=O)c1ccccc1C(=O)OCCCCCC(C)C
not listed: [9] | [10]
inactive: all other assays above

Cc1cc(C)c(C2=C(OC(=O)CC(C)(C)C)C3(CCCC3)OC2=O)c(C)c1
not listed: [10]
inactive: all other assays above

Oc1ccc(C2(c3ccc(O)cc3)c3ccccc3-c3ccccc32)cc1
active: [10] 54.9 µM | [7] 38.9 µM

NNC(=O)c1ccccc1
not listed: [10]
inactive: all other assays above

FC(Cl)(Cl)Cl
not listed: [10]
inactive: all other assays above

CN(C)CCc1c[nH]c2ccc(O)cc12
not listed: [7] | [9] | [10]
inactive: all other assays above
